Test results from PubChem BioAssay AID1159580 (chemical genetic matrix, 2015).
Out of some 5,500 compounds screened, about 2,000 (36%) were called active. About 18% were inconclusive and are not listed. Cut-off read from the data, not from the text of the source: active = normalized growth mostly below about 0.91 (no sharp cut-off); inconclusive = no clear call, values can overlap the other calls; inactive = mostly above about 0.92. The list shows a part of the results.

Assay: chemical genetic growth profiling, strain panel (AID 1159580);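 note: tested at 20 µM; growth read once vehicle control cultures reached saturation at 30 °C; 1 = growth at the plate median or of vehicle wells; lower values mean less growth of the strain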
Conditions: growth OD

Measured: normalized growth

CC(C)(Sc1cc(C(C)(C)C)c(O)c(C(C)(C)C)c1)Sc1cc(C(C)(C)C)c(O)c(C(C)(C)C)c1
inactive: S. cerevisiae deletion strains, locus YJR075W, strain HOC1, stronger effect = lower value 1.01 | S. cerevisiae deletion strains, locus YKL068W, stronger effect = lower value 1.01 | S. cerevisiae deletion strains, locus YKL085W, strain MDH1 (second series), stronger effect = lower value 1.05 | S. cerevisiae deletion strains, locus YKL085W, strain MDH1, stronger effect = lower value 1.05 | S. cerevisiae deletion strains, locus YKL160W, strain elf1, stronger effect = lower value 0.99 | S. cerevisiae deletion strains, locus YKL190W, strain CNB1, stronger effect = lower value 1.01 | S. cerevisiae deletion strains, locus YKR001C, strain vps1, stronger effect = lower value 1.02 | S. cerevisiae deletion strains, locus YKR026C, strain gcn3, stronger effect = lower value 0.987 | S. cerevisiae deletion strains, locus YKR091W, strain srl3, stronger effect = lower value 1.02 | S. cerevisiae deletion strains, locus YLL001W, strain dnm1, stronger effect = lower value 0.996 | S. cerevisiae deletion strains, locus YLL026W, stronger effect = lower value 1 | S. cerevisiae deletion strains, locus YLL041C, strain sdh2, stronger effect = lower value 1.01 | S. cerevisiae deletion strains, locus YLR027C, strain aat2, stronger effect = lower value 0.994 | S. cerevisiae deletion strains, locus YLR039C, strain RIC1, stronger effect = lower value 1.02 | S. cerevisiae deletion strains, locus YLR058C, strain SHM2, stronger effect = lower value 1.01 | S. cerevisiae deletion strains, locus YLR102C, strain apc9, stronger effect = lower value 1.03 | S. cerevisiae deletion strains, locus YLR113W, strain HOG1, stronger effect = lower value 1.01 | S. cerevisiae deletion strains, locus YLR221C, strain rsa3, stronger effect = lower value 1.01 | S. cerevisiae deletion strains, locus YLR258W, strain gsy2, stronger effect = lower value 1.01 | S. cerevisiae deletion strains, locus YLR262C, strain YPT6 (second series), stronger effect = lower value 1 | S. cerevisiae deletion strains, locus YLR262C, strain YPT6, stronger effect = lower value 1.01 | S. cerevisiae deletion strains, locus YLR268W, strain sec22, stronger effect = lower value 1.09 | S. cerevisiae deletion strains, locus YLR320W, strain mms22, stronger effect = lower value 1 | S. cerevisiae deletion strains, locus YLR330W, strain CHS5, stronger effect = lower value 1.01 | S. cerevisiae deletion strains, locus YLR342W, strain FKS1 (second series), stronger effect = lower value 0.992 | S. cerevisiae deletion strains, locus YLR342W, strain FKS1, stronger effect = lower value 1 | S. cerevisiae deletion strains, locus YLR357W, strain rsc2, stronger effect = lower value 0.997 | S. cerevisiae deletion strains, locus YLR370C, strain arc18, stronger effect = lower value 1.01 | S. cerevisiae deletion strains, locus YLR371W, strain rom2, stronger effect = lower value 1.01 | S. cerevisiae deletion strains, locus YLR384C, strain iki3, stronger effect = lower value 0.99 | S. cerevisiae deletion strains, locus YLR418C, strain cdc73, stronger effect = lower value 1.07 | S. cerevisiae deletion strains, locus YML016C, strain PPZ1, stronger effect = lower value 0.999 | S. cerevisiae deletion strains, locus YML032C, strain rad52, stronger effect = lower value 1.03 | S. cerevisiae deletion strains, locus YML120C, strain ndi1, stronger effect = lower value 1 | S. cerevisiae deletion strains, locus YML124C, strain tub3, stronger effect = lower value 1.02 | S. cerevisiae deletion strains, locus YMR058W, strain fet3, stronger effect = lower value 1.02 | S. cerevisiae deletion strains, locus YMR078C, strain ctf18, stronger effect = lower value 1.03 | S. cerevisiae deletion strains, locus YMR125W, strain sto1, stronger effect = lower value 1 | S. cerevisiae deletion strains, locus YMR129W, stronger effect = lower value 1.01 | S. cerevisiae deletion strains, locus YMR205C, strain PFK2, stronger effect = lower value 1.01 | S. cerevisiae deletion strains, locus YMR223W, strain ubp8, stronger effect = lower value 1.02 | S. cerevisiae deletion strains, locus YMR231W, strain pep5, stronger effect = lower value 1 | S. cerevisiae deletion strains, locus YMR263W, strain SAP30, stronger effect = lower value 1.03 | S. cerevisiae deletion strains, locus YMR307W, strain GAS1, stronger effect = lower value 1.01 | S. cerevisiae deletion strains, locus YNL067W, strain RPL9B, stronger effect = lower value 1.03 | S. cerevisiae deletion strains, locus YNL071W, strain lat1, stronger effect = lower value 1.02 | S. cerevisiae deletion strains, locus YNL128W, strain TEP1, stronger effect = lower value 1.03 | S. cerevisiae deletion strains, locus YNL153C, strain GIM3, stronger effect = lower value 1.03 | S. cerevisiae deletion strains, locus YNL183C, strain NPR1, stronger effect = lower value 0.899 | S. cerevisiae deletion strains, locus YNL209W, strain ssb2, stronger effect = lower value 0.989 | S. cerevisiae deletion strains, locus YNL233W, strain BNI4, stronger effect = lower value 1.02 | S. cerevisiae deletion strains, locus YNL248C, strain rpa49, stronger effect = lower value 1.06 | S. cerevisiae deletion strains, locus YNL250W, strain rad50, stronger effect = lower value 1.02 | S. cerevisiae deletion strains, locus YNL271C, strain bni1, stronger effect = lower value 1.03 | S. cerevisiae deletion strains, locus YNL298W, strain CLA4, stronger effect = lower value 1.02 | S. cerevisiae deletion strains, locus YNL307C, strain MCK1, stronger effect = lower value 1.03 | S. cerevisiae deletion strains, locus YNL322C, strain KRE1 (second series), stronger effect = lower value 1.01 | S. cerevisiae deletion strains, locus YNL322C, strain KRE1, stronger effect = lower value 1.01 | S. cerevisiae deletion strains, locus YNR049C, strain mso1, stronger effect = lower value 1 | S. cerevisiae deletion strains, locus YNR052C, strain pop2, stronger effect = lower value 1.02 | S. cerevisiae deletion strains, locus YOL006C, strain TOP1, stronger effect = lower value 1.11 | S. cerevisiae deletion strains, locus YOL012C, strain htz1 1.15 | S. cerevisiae deletion strains, locus YOL147C, strain pex11, stronger effect = lower value 1.02 | S. cerevisiae deletion strains, locus YOR001W, strain rrp6, stronger effect = lower value 1.02 | S. cerevisiae deletion strains, locus YOR061W, strain CKA2, stronger effect = lower value 1.01 | S. cerevisiae deletion strains, locus YOR069W, strain VPS5, stronger effect = lower value 0.987 | S. cerevisiae deletion strains, locus YOR070C, strain gyp1, stronger effect = lower value 1 | S. cerevisiae deletion strains, locus YOR080W, strain dia2, stronger effect = lower value 0.996 | S. cerevisiae deletion strains, locus YOR083W, strain WHI5, stronger effect = lower value 0.998 | S. cerevisiae deletion strains, locus YOR106W, strain vam3, stronger effect = lower value 0.98 | S. cerevisiae deletion strains, locus YOR136W, strain idh2, stronger effect = lower value 1.03 | S. cerevisiae deletion strains, locus YOR144C, strain elg1, stronger effect = lower value 1.01 | S. cerevisiae deletion strains, locus YOR184W, strain ser1, stronger effect = lower value 1.03 | S. cerevisiae deletion strains, locus YOR231W, strain MKK1, stronger effect = lower value 0.996 | S. cerevisiae deletion strains, locus YOR265W, strain rbl2, stronger effect = lower value 0.997 | S. cerevisiae deletion strains, locus YOR270C, strain vph1, stronger effect = lower value 1.05 | S. cerevisiae deletion strains, locus YOR290C, strain snf2, stronger effect = lower value 1.01 | S. cerevisiae deletion strains, locus YOR316C, strain cot1, stronger effect = lower value 1.03 | S. cerevisiae deletion strains, locus YPL051W, strain arl3, stronger effect = lower value 0.988 | S. cerevisiae deletion strains, locus YPL055C, strain LGE1, stronger effect = lower value 1.03 | S. cerevisiae deletion strains, locus YPL078C, strain atp4, stronger effect = lower value 1.01 | S. cerevisiae deletion strains, locus YPL106C, strain sse1, stronger effect = lower value 1.01 | S. cerevisiae deletion strains, locus YPL240C, strain hsp82, stronger effect = lower value 1.03 | S. cerevisiae deletion strains, locus YPL241C, strain CIN2, stronger effect = lower value 1.01 | S. cerevisiae deletion strains, locus YPL256C, strain CLN2, stronger effect = lower value 1.03 | S. cerevisiae deletion strains, locus YPR119W, strain clb2, stronger effect = lower value 1.01 | S. cerevisiae deletion strains, locus YPR141C, strain kar3, stronger effect = lower value 1.02 | S. cerevisiae deletion strains, locus YPR163C, strain tif3, stronger effect = lower value 1.02 | S. cerevisiae deletion strains, locus YPR167C, strain met16, stronger effect = lower value 1.02 | S. cerevisiae deletion strains, strain wtn01, stronger effect = lower value 1.02 | S. cerevisiae strains, strain wild type, stronger effect = lower value 1.02
